Inconclusive results are not listed. Calls of active or inactive are those of the source. Unless noted, the call rests on the fitted dose curve; in most records, active means well fitted curve in the direction sought with a large enough effect; inconclusive means small, poorly fitted or top-dose-only effect, or another doubt; inactive means no such curve, though single readings can be large; an effect the other way counts as inactive or inconclusive.

The nature of assay [1]: qHTS profiling for inhibitors of Plasmodium falciparum (3D7) proliferation (AID 743322; call rule not given here;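 further: infected erythrocytes exposed to compound for 72 h before lysis; 100% = DMSO vehicle wells and 0% = 0.29 µM artemisinin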). The settings on record: P. falciparum 3D7 proliferation; at 28.7 µM (top of the series) unless noted. A digest of the protocol: (§1)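 Parasite DNA was quantified by SYBR Green I fluorescence (ex 485, em 535 nm) after overnight lysis in saponin/Triton buffer at room temperature. Cultures at 0.3% parasitemia and 2.5% hematocrit were first exposed to compound for 72 h at 37 C; signals were normalised to artemisinin (0.29 uM) and vehicle wells.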

Assay [2] can be described thus: qHTS profiling for inhibitors of Plasmodium falciparum (DD2) proliferation (AID 743323; call rule not given here). The following applies: lower = more inhibition; at 28.7 µM (top of the series) unless noted. The method, boiled down:
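Parasite DNA quantified by SYBR Green fluorescence (ex 485, em 535 nm) after saponin/Triton lysis and overnight dark incubation. Cultures: 0.3% parasitemia, 2.5% hematocrit, 72 h, 37 C; data scaled between DMSO and 0.29 uM artemisinin.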
(In qHTS, concentration-response curves come from the screen itself.)

Assay [3] is described as follows: qHTS profiling for inhibitors of Plasmodium falciparum (HB3) proliferation (AID 743324).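 Further: 100% = DMSO vehicle wells and 0% = artemisinin-treated control wells.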 The following applies: Plasmodium falciparum HB3 blood-stage proliferation; at 28.7 µM (top of the series) unless noted. The method, boiled down: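 SYBR Green fluorescence (485 ex/535 em) of lysed cultures, incubated overnight at room temperature in the dark, quantifies parasite DNA. Infected erythrocytes at 0.3% parasitemia and 2.5% hematocrit were exposed 72 h; values normalized to DMSO and 0.29 uM artemisinin controls.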

Assay [4] can be described thus: qHTS profiling of the MIPE4 collection as inhibitors of Plasmodium falciparum (3D7) proliferation (AID 743344; call rule not given here;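 further: scaled between DMSO vehicle wells and 0.29 µM artemisinin as full inhibition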). The following applies: P. falciparum 3D7 in erythrocytes, SYBR Green DNA fluorescence, 72 h; at 28.5 µM (top of the series) unless noted. A digest of the protocol: as §1
A short description of assay [5]: qHTS profiling of the MIPE4 collection as inhibitors of Plasmodium falciparum (DD2) proliferation (AID 743345; call rule not given here). The settings on record: P. falciparum Dd2 in erythrocytes, SYBR Green DNA, 72 h; at 28.5 µM (top of the series) unless noted. The method, boiled down: as §1
The nature of assay [6]: qHTS profiling of the MIPE4 collection as inhibitors of Plasmodium falciparum (DD2) proliferation (Rep 2) (AID 743346; call rule not given here). The settings on record: P. falciparum Dd2 in erythrocytes, SYBR Green DNA, 72 h; at 28.5 µM (top of the series) unless noted. A digest of the protocol: as §1
The nature of assay [7]: qHTS profiling of the MIPE4 collection as inhibitors of Plasmodium falciparum (HB3) proliferation (AID 743347; call rule not given here;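 further: plate controls were DMSO vehicle wells for no effect and artemisinin wells for full effect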). The settings on record: P. falciparum HB3 in erythrocytes, SYBR Green DNA, 72 h; at 28.5 µM (top of the series) unless noted. A digest of the protocol: as §1
A short description of assay [8]: Cell Proliferation Assay Versus the ED40515 IL2 Dependent ATL cell lines (AID 1053195; calls by dose curve). The settings on record: ED40515 IL2-dependent ATL cells. The method, boiled down:
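CellTiter-Glo luminescence (15 min, RT) measured viability after 48 hours at 37C; cells were ED40515 +IL2, 1000/well, in phenol red-free RPMI with 5% FBS. Controls: DMSO and 9.2 uM bortezomib.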

Assay [9] can be described thus: High-throughput drug toxicity screening in the BPDCN cell line Gen2.2 (AID 1224824; call rule not given here;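 further: cells exposed to compounds for 48 h before reading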). The settings on record: Gen2.2 BPDCN cells; at 45.8 µM (top of the series) unless noted. The method, boiled down: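 CellTiter-Glo luminescence after 48 h compound exposure of Gen2.2 cells; percent activity set with DMSO as 100% and bortezomib (9.2 uM final) as 0%. Cells seeded at 500 per well, RPMI + 10% FBS, 37 °C.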

Assay [10] is described as follows: High-throughput drug toxicity screening in the BPDCN cell line Cal-1 (AID 1224825; call rule not given here). The settings on record: Cal-1 BPDCN cell viability, qHTS; at 45.8 µM (top of the series) unless noted. A digest of the protocol: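 Percent activity derived from CellTiter-Glo luminescence, scaling DMSO to 100% and 9.2 uM final bortezomib to 0%. BPDCN Cal-1 cells (500/well, RPMI plus 10% FBS) incubated with compounds 48 hours at 37C before reading.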

A short description of assay [11]: qHTS assay for measurement of the activity of small molecule inhibitors on Zika virus induced Caspase-3 activity in human iPSC derived neural progenitor cells (hNPCs) (AID 1224857). Further: % of control where 0% means no effect; nearly all actives have a fitted effect of over 65% in size. A digest of the protocol: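 In medium with heparin 2 ug/ml and cyclopamine 2 uM, hNPCs (350 cells/well) received compound for one hour and then Zika virus at 2 FFU/cell; caspase activity was measured by Caspase-Glo 3/7 luminescence 6 h post-infection.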

Assay [12] can be described thus: qHTS assay for measurement of the activity of small molecule inhibitors on Zika virus induced Caspase-3 activity in human astrocytoma cells (AID 1224859).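 Further: plate controls were ZIKV-infected untreated cells for no effect and uninfected cells for full effect.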 A digest of the protocol: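 A cell-based luminescent caspase-3/7 assay used SNB-19 cells infected with ZIKV (2 FFU/cell) for 6 h following 1 h compound pretreatment.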
Assay [13] in a line: qHTS Screen of the MIPE 4.0 Collection Against Ewings Sarcoma (RDES) (AID 1259252). Further: nearly all actives have a fitted effect of over 35% in size. Further: potency means the concentration at half of the fitted maximal effect. A digest of the protocol: (§2)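 Cells plated in serum-containing RPMI (5% FBS) and treated with compound dilutions for 48 h. Readout luminescent viability; normalization relied on vehicle (no inhibition) and media-only columns (full inhibition).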
Assay [14] can be described thus: qHTS Screen of the MIPE 4.0 Collection Against Ewings Sarcoma (TC71) (AID 1259253). Further: nearly all actives have a fitted effect of over 40% in size. Further: potency means the concentration at half of the fitted maximal effect. The method, boiled down: as §2
Assay [15] is described as follows: qHTS Screen of the MIPE 4.0 Collection Against Ewings Sarcoma (EW8) (AID 1259255). Further: nearly all actives have a fitted effect of over 35% in size. Further: potency means the concentration at half of the fitted maximal effect.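 On viability: 100% = DMSO-treated cells and 0% = medium-only wells without cells.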 A digest of the protocol: as §2
A short description of assay [16]: qHTS Screen of the MIPE 4.0 Collection Against Ewings Sarcoma (TC32) (AID 1259256). Further: nearly all actives have a fitted effect of over 45% in size. Further: potency means the concentration at half of the fitted maximal effect. A digest of the protocol:
as §2

Assay [17] is described as follows: Identifying Small Molecule Inhibitors of Pancreatic Cancer Stem Cells (A2780, Spheroid) (AID 1259357). Further: potency means the concentration at half of the fitted maximal effect.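 Further: spheroids pre-formed over 14 days in stem cell medium on hydrogel; compound exposure lasted 48 h before the ATP luminescence read.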 The following applies: Potency: A2780 spheroid viability. The method, boiled down:
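Spheroids grown 14 days in stem cell media on hydrogel-coated nonadherent plates; 2D lines seeded directly. Compounds added after 4 h attachment, 48 h at 37C, 5% CO2; CellTiter-Glo luminescence normalized to DMSO (no inhibition) and no-cell wells (full inhibition).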

Assay [18] can be described thus: Cell Proliferation Assay Versus the ED40515 IL2 Independent ATL cell lines (AID 1053194; calls by dose curve). The settings on record: ED40515 IL2-independent ATL cells. The method, boiled down:
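CellTiter-Glo luminescence, read after 15 min at RT, gave viability of IL-2-free ED40515 cells (1000/well, RPMI plus 5% FBS) following 48 h drug exposure at 37C. Control wells held DMSO or 9.2 uM bortezomib.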

Assay [19] in a line: qHTS assay to identify small molecule inhibitors of chordoma cells - UCH-1 (AID 1259355). Further: potency means the concentration at half of the fitted maximal effect; nearly all actives have a fitted effect of over 55% in size. A digest of the protocol:
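800 cells/well, overnight attach; compounds pinned at 15 concs, then auranofin/camptothecin/doxorubicin/rubitecan/topotecan combo added; 48hr 37 C, 5% CO2; CellTiter-Glo, 30min RT, luminescence.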

The nature of assay [20]: qHTS assay to identify small molecule inhibitors of chordoma cells - UCH-2 (AID 1259356). Further: on the % scale 0 is the no-effect control and ±100 the full control effect.

Turning to `CNC(=O)c1ccc(N2C(=S)N(c3ccc(C#N)c(C(F)(F)F)c3)C(=O)C2(C)C)cc1F`, in [1], the remaining parasite growth % (stronger effect = lower value) was 87.6%. The compound also registered an activity, percent of control in assay [2] of 87.8%. Further, the remaining proliferation (% of control), lower = more inhibition in [3] was 62.8%. This compound had a parasite growth, % of DMSO control in assay [4] of 53.9%. The same compound returned a parasite growth remaining, % of DMSO control (lower = more inhibition) in [5] of 86.3%. For the same compound, in assay [6], the parasite growth, % of control (lower = inhibition) came to 53.7%. Also, the growth, % of control in assay [7] came out at 41.9%. Also, the Potency in assay [8] was 16.6 µM (active); in assay [17], 0.166 µM (active). In addition, the cell viability, % of control (lower = more cytotoxic) in assay [9] worked out at 185%. The viability (% of control) in assay [10] is 112%. The Potency entry in assay [11], in assay [12], in assay [13], in assay [14], in assay [15] and in [16] was “inactive” each time.

As for `COc1cccc2cc(-c3nc(C4CCC(C(=O)O)CC4)n4ncnc(N)c34)[nH]c12` (centres undefined), the remaining parasite growth % (stronger effect = lower value) in [1] amounted to 64.8%. The parasite growth, % of DMSO control in assay [4] was determined as 13.9%. Besides, in assay [5], the parasite growth remaining, % of DMSO control (lower = more inhibition) is 16.6%. Also, the parasite growth, % of control (lower = inhibition) in assay [6] was 28.6%. For the same compound, the Potency was 4.18 µM (active) in assay [8]; 0.833 µM (active) in assay [13]; 0.662 µM (active) in assay [14]; 0.526 µM (active) in assay [15]; 0.526 µM (active) in assay [16]. Also, the cell viability, % of control (lower = more cytotoxic) in assay [9] was 5.49%. Further, in assay [10], the viability (% of control) amounted to 21%. Further, the Potency entry in assay [11] and in [12] was “inactive” each time.

Turning to `CC(C)(N)C(=O)N[C@H](COCc1ccccc1)C(=O)N1CCC2(CC1)CN(S(C)(=O)=O)c1ccccc12`, in [1], the remaining parasite growth % (stronger effect = lower value) came to 88.9%. Further, the activity, percent of control in [2] was determined as 10.9%. In assay [3], the remaining proliferation (% of control), lower = more inhibition was found to be 1.31%. In assay [4], this compound yielded a parasite growth, % of DMSO control of 22.8%. In [5], this compound showed a parasite growth remaining, % of DMSO control (lower = more inhibition) of 10.9%. The compound also had a parasite growth, % of control (lower = inhibition) in assay [6] of 7.19%. This compound had a growth, % of control in [7] of 26.2%. Moreover, the Potency in [18] is 7.43 µM (active); in assay [8], 11.8 µM (active); in assay [13], 20.9 µM (active); in [14], 29.6 µM (active); in assay [15] it was 20.9 µM (active). Besides, in assay [9], the cell viability, % of control (lower = more cytotoxic) was 14.7%. Moreover, the viability (% of control) in assay [10] worked out at 71%. The Potency entry in assay [11] and in assay [12] was “inactive” each time.

Turning to `Cc1cc(Nc2nc(N[C@@H](C)c3ncc(F)cn3)ncc2Cl)n[nH]1`, the remaining parasite growth % (stronger effect = lower value) in [1] amounted to 108%. This compound displayed an activity, percent of control in [2] of 100%. Moreover, the remaining proliferation (% of control), lower = more inhibition in assay [3] came to 101%. This compound also yielded a parasite growth, % of DMSO control in [4] of 6.82%. Further, in [5], the parasite growth remaining, % of DMSO control (lower = more inhibition) came to 8.04%. In assay [6], this compound returned a parasite growth, % of control (lower = inhibition) of 21.5%. In assay [7], this compound gave a growth, % of control of 10.9%. The Potency in assay [8] is 0.662 µM (active); in [13], 6.62 µM (active); in assay [14], 10.5 µM (active); in assay [15], 26.4 µM (active); in [16], 16.6 µM (active). Also, the cell viability, % of control (lower = more cytotoxic) in assay [9] was determined as 151%. Moreover, the viability (% of control) in assay [10] was found to be 4.1%. For the same compound, the Potency entry in [11] and in [12] was “inactive” each time.

Turning to `C#Cc1cccc(Nc2ncnc3cc(OCCOC)c(OCCOC)cc23)c1`, the remaining parasite growth % (stronger effect = lower value) in assay [1] is 12.2%. The activity, percent of control in [2] is 27.9%. Besides, in assay [3], the remaining proliferation (% of control), lower = more inhibition came out at 6.23%. Further, the parasite growth, % of DMSO control in assay [4] stood at 24.3%. This compound also had a parasite growth remaining, % of DMSO control (lower = more inhibition) in [5] of 50.4%. In assay [6], this compound yielded a parasite growth, % of control (lower = inhibition) of 43.1%. In addition, the Potency in [8] is 9.35 µM (active); in assay [13], 4.18 µM (active); in assay [14] it was 14.8 µM (active); in assay [15], 23.5 µM (active); in assay [16], 20.9 µM (active); in assay [19] it was 0.141 µM (active). In addition, the cell viability, % of control (lower = more cytotoxic) in assay [9] turned out to be 24.7%. Further, the viability (% of control) in assay [10] was 10.9%. The Potency entry in assay [11] and in [12] was “inactive” each time. The call in [20] was inactive.

As for `Cc1cc2c(F)c(Oc3ncnn4cc(OC[C@@H](C)O)c(C)c34)ccc2[nH]1`, the remaining parasite growth % (stronger effect = lower value) in [1] turned out to be 101%. In addition, in assay [3], the remaining proliferation (% of control), lower = more inhibition was 75.1%. The compound further gave a parasite growth, % of DMSO control in [4] of 46.6%. Moreover, the parasite growth remaining, % of DMSO control (lower = more inhibition) in assay [5] was found to be 93.1%. The parasite growth, % of control (lower = inhibition) in [6] came to 54.4%. For the same compound, the Potency in assay [18] is 1.05 µM (active); in assay [13] it was 2.35 µM (active); in assay [14], 13.2 µM (active); in assay [15] it was 20.9 µM (active); in assay [16], 20.9 µM (active). The cell viability, % of control (lower = more cytotoxic) in [9] was 249%. For the same compound, the viability (% of control) in [10] came out at 71.2%. Moreover, the Potency entry in assay [11], in [12] and in assay [17] was “inactive” throughout.

For the origin of these results see PubChem BioAssay (NCATS).
